Source: PubChem (National Center for Advancing Translational Sciences (NCATS))
Shown are actives, neighbours in structure and some others; about 5.5% of the full set was active somewhere.
a7 integrin act: activators of alpha7 integrin expression for muscular dystrophy; alpha7betagal myoblasts, beta-gal FDG fluorescence, 48 h; Potency, µM (doses to about 38.3 µM), hits mostly activators; 0.064% of 350,000 active; AID 624291; also: nearly all actives have a fitted effect of over 60% in size
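alpha7betagal+/- myoblasts (passage 13, 250/well) treated 48 h at 37C with compounds at 1:260 dilution of DMSO stock. Lysed, then beta-galactosidase activity read as FDG fluorescence (ex 480/em 540) after 30 min, with pre-read for autofluorescence.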
BCR signal inh: blocks chronic active B-cell receptor signaling; AID 493014; ABC-DLBCL IkBa-CBG/CBR reporter, luminescence ratio, 4 h; Potency, µM (doses to about 46.1 µM), most hits filed as inhibitors; 0.05% of 340,000 active; active = well fitted inhibition curve with a large enough effect in the signal ratio, with a control signal flat, not every such curve was filed as active; inconclusive = small, poorly fitted or top-dose-only effect, or effect the other way, or a change in a side signal; the % refers to the signal ratio
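Doxycycline induced both beetle luciferases in TMD8 lymphoma cells; IKK-driven degradation limits the IkappaBalpha-fused green signal, while red luminescence normalises for cell number and nonspecific effects. Compounds tested up to 46 uM, 4 hrs.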
Mito fusion yeast: inhibitors of mitochondrial division or activators of mitochondrial fusion. S. cerevisiae fusion-defective mutant growth rescue, CellTiterGlo 48 h. Potency, µM (titrated, usually from 46.1 µM), actives largely listed as activators. 0.23% of 320,000 active; also: nearly all actives have a fitted effect of over 45% in size
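Temperature-sensitive fusion-defective S. cerevisiae (e.g. fzo1-1, mgm1-5) were grown with compound in YPEG medium (3% ethanol, 3% glycerol) for 48 hours at 37C. Growth rescue was measured as viability by CellTiterGlo luminescence after 10 minutes at ambient.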
uPA surface inh: cell surface uPA generation inhibition; AID 540303; cell surface uPA generation assay, qHTS; 0.31% of 330,000 active; Potency, µM (doses to about 38.3 µM), actives largely listed as inhibitors; active = well fitted inhibition curve with a large enough effect; inconclusive = small, poorly fitted or top-dose-only effect; inactive = no such curve, though single readings can be large or run the other way; tested in mouse RAW 264.7 cells; also: nearly all actives have a fitted effect of over 55% in size
RORgamma inh: ROR gamma (mouse) transcription inhibition; 5.4% of 310,000 active; Drosophila S2 Gal4-RORgamma UAS-luciferase reporter, 20 h; P51450; Potency, µM (titrated, usually from 53.6 µM), hits mostly inhibitors; also: nearly all actives have a fitted effect of over 60% in size
Target sequence (P51450 whole entry, looked up, the tested form may be a part): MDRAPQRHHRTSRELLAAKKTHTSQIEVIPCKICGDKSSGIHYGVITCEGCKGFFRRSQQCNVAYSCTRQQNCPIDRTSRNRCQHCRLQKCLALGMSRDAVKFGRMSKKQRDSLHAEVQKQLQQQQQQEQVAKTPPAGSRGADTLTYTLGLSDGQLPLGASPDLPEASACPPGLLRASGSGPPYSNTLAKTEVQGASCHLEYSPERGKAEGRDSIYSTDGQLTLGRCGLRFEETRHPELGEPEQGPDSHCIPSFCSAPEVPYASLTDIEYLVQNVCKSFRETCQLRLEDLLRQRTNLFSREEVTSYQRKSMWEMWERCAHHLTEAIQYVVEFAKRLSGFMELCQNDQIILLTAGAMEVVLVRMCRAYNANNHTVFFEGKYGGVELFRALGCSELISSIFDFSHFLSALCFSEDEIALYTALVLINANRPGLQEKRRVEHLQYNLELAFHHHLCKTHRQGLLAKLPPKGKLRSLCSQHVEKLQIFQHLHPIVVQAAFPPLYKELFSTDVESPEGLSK
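Stably transfected Drosophila Schneider cells are the test system, with ROR gamma fused to Gal4 and luciferase under UAS control; luminescence is read after 20 hr of 700 uM copper sulfate induction at ambient temperature.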
VP16 counter: Gal4-VP16 reporter inhibition counter-screen. Drosophila S2 Gal4-VP16 UAS-luciferase, luminescence, 20 h. Potency, µM (series often up to 53.6 µM), usual class: inhibitors. 3.5% of 310,000 active. AID 2546;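 also: Gal4-VP16 expression switched on by copper sulfate through the metallothionein promoter; nearly all actives have a fitted effect of over 50% in size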
Numbers stand for hits; - = inactive; ? = inconclusive; . = no result given; [ ] = dose if it differs, or a comment. Unless noted, calls follow the shape of the dose curve; as a rule, active = well fitted curve in the direction sought with a large enough effect; inconclusive = small, poorly fitted or top-dose-only effect, or another doubt; inactive = no such curve, though single readings can be large; an effect the other way counts as inactive or inconclusive.

SMILES | a7 integrin act | BCR signal inh | Mito fusion yeast | uPA surface inh | RORgamma inh | VP16 counter
CCOC(=O)C1=C(C)N(C)C(=S)NC1c1ccc(Cl)cc1Cl (stereo unspecified) | - | - | - | - | 7.08µM | 7.94µM
C[C@@H](CCCCC(=O)Nc1ccc(C(F)(F)F)cc1)NCCc1cnc[nH]1 | . | . | . | . | - | -
COc1cc2ccccc2cc1C(=O)Nc1sc2c(c1C(N)=O)CCN(C(C)C)C2 | . | ? | - | . | 13µM | 18µM
Cc1ccc(OCC(=O)Nc2sc3c(c2C#N)CC(C)(C)NC3(C)C)cc1 | - | - | - | - | - | -
COc1ccccc1C(=O)Nc1ccnn1C1CCN(Cc2ccn[nH]2)CC1 | - | - | - | - | - | -
CCOc1ccc(NC(=O)c2ccccn2)cc1 | - | ? | - | 1.6µM | 7.1µM | 4.5µM
CCC(C)N1C(=O)N(c2cccc(Cl)c2)C(C)(O)CC1(C)C (stereo unspecified) | - | - | - | - | 5µM | -
C/C(=N\NC(=O)c1ccc(O)cc1)c1ccc2c(c1)OCCO2 | - | ? | - | - | . | .
Cc1ccc([S+](=O)([O-])N(c2ccccc2)[S+](=O)([O-])C(F)(F)F)cc1 | . | . | . | . | - | -
Cc1ccccc1C(=O)NC(=S)NCC(=O)c1ccccc1 | - | ? | - | - | 11µM | ?
CC(=O)c1ccc(NC(=S)Nc2ccn(Cc3ccc(Br)cc3)n2)cc1 | - | - | - | - | - | -
Oc1ccc(Cn2ccnc2)c2cccnc12 | - | - | - | - | ? | ?
Cc1cc([N+](=O)[O-])ccc1-c1ccc(C2Nc3ccccc3C(=O)N2O)o1 (stereo unspecified) | - | ? | - | . | ? | 0.71µM
O=C(N/N=C/c1ccc(Br)s1)c1ccc([N+](=O)[O-])cc1 | - | ? | - | - | 0.447µM | 0.631µM
COc1ccc(C(=O)NN)cc1 | - | ? | - | - | ? | -
Cc1cccc(/C(N)=N/OC(=O)c2ccoc2C)c1 | ? | ? | - | - | ? | ?
CCCC(=O)Nc1ccc(C(=O)NNC(=S)NC(=O)c2cccs2)cc1 | - | - | - | - | 10µM | -
COc1ccc(NC(=O)n2ncc3c(C)cccc32)cc1 | ? | ? | - | ? | ? | 2.5µM
S=C(N/N=C/c1cccs1)NC1CC2CCC1C2 (stereo unspecified) | - | - | - | - | 0.794µM | 3.16µM
COCC(=O)Nc1nc2ccc(C)cc2s1 | - | ? | - | - | ? | ?
O=C(CCc1ccccc1)Nc1ccc2c(c1)C(=O)OC2 | - | ? | - | - | ? | -
O=C(O)c1ccccc1SC1CC(=O)N(c2ccccc2)C1=O (stereo unspecified) | - | ? | - | - | 13µM | 4µM
O=C(NC(=S)Nc1ccc(Cl)cn1)c1cccs1 | - | ? | - | - | ? | 1µM
COc1ccc(OC)c(N/C(=N/c2nc(C)cc(C)n2)NC(C)=O)c1 | - | - | - | - | - | -
Cc1c(C(=O)N/N=C/c2c(O)ccc3ccccc23)nnn1-c1nonc1N | - | - | - | - | 4.47µM | 7.08µM
SMILES | a7 integrin act | BCR signal inh | Mito fusion yeast | uPA surface inh | RORgamma inh | VP16 counter
CC(C)CNC(=O)c1nn(Cc2ccccc2)c(=O)c2ccccc12 | - | ? | - | - | - | -
O=C(N/N=C/c1cccs1)c1cc(-c2ccc3ccccc3c2)n[nH]1 | - | ? | ? | - | 3.2µM | 5µM
CCOC(=O)CNS(=O)(=O)c1ccc(F)cc1Br | . | . | . | . | - | -
O=C(N/N=C/c1ccoc1)c1ccccc1 | - | ? | - | - | - | -
Cc1c(CCNC(=O)c2ccc(C(C)(C)C)cc2)sc2nc(-c3ccc(F)cc3)nn12 | . | - | . | . | . | .
O=C(NCc1ccco1)c1ccc([N+](=O)[O-])o1 | - | - | - | - | 5µM | -
Cc1c(C(=O)OC/C(O)=C(\C#N)c2nc3ccccc3[nH]2)oc2ccc(Br)cc12 | - | - | - | - | - | -
O=C(C1CC1)N1N=C(c2ccccc2)CC1(O)C(F)(F)C(F)(F)F (stereo unspecified) | - | ? | - | - | 11.2µM | ?
COc1ccc(NC(=O)N2CC3(CCN(S(=O)(=O)c4ccccc4)CC3)C2)cc1 | . | . | . | . | - | -
Cc1nc2cnc(Oc3cccc(Cl)c3)nc2n(CCC#N)c1=O | . | . | . | . | - | -
CCC(=O)Nc1ccc(-c2ccc(N3CCN(C)CC3)nn2)cc1 | - | - | - | - | - | -
CCCCOc1ccc(C(=O)NNC(=S)NC(=O)CC)cc1 | - | - | - | - | - | ?
O=C(N/N=C\c1c[nH]c2ccccc12)c1ccc(O)cc1 | - | ? | - | - | 6.31µM | -
CCN1CNC(=S)N(c2cc(C)ccc2C)C1 | - | - | - | . | ? | -
CC(C)c1ccc2oc(-c3cc(N)ccc3O)nc2c1 | - | ? | - | - | 10µM | 22.4µM
COc1ccc(Cn2c(SCc3ccccc3C)nc3cc(OC)c(OC)cc3c2=N)cc1 | . | - | - | . | ? | 22µM
COCCCNC(=O)c1cc(C)nn1-c1ccccc1 | ? | - | - | - | - | -
Cc1ccc(C2(CC(=O)Nc3nccs3)CCOC(C(C)C)C2)cc1 (stereo unspecified) | - | - | - | - | - | ?
O=C(N/N=C/c1ccoc1)c1ccccc1O | - | ? | - | - | 10µM | 17.8µM
CCCC(=O)Nc1ccc(C(=O)NNC(=O)c2cccs2)cc1 | - | - | - | . | - | -
CCN(CC)CCn1c2ccccc2c2n[nH]c(=S)nc21 | - | - | - | - | . | .
Cc1cc(C)cc(N=C2NC(=O)/C(=C/c3cccs3)S2)c1 | ? | ? | - | - | ? | 16µM
